For twelve compounds, growth results are on record in PubChem BioAssay (NCI).

Each structure is given as a SMILES string. Several values for one entry are separate records, joined by “and”; a condition that tells them apart may be missing. Equal values may be shown once. This is part of a sample that, as a whole, favours compounds with a hit. Of some 83,000 tested, about 20% had one in any assay.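 Growth was measured after 48 h exposure to one concentration of compound in 96-well plates. Values under 10 count as active.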 Activity calls are given as the source filed them.

What all share (experiment): NCI-60 one-dose screen, 48 h (100 = growth as untreated, 0 = no growth, -100 = all killed)
Holding throughout (conditions): 10 µM unless noted

Test [1] relates to HCT-15 colon.
Test [2] deals with HT29 colon.
The subject of test [3] is SNB-75 CNS.
Test [4] deals with SNB-19 CNS.
The test system of test [5] is U251 CNS.
In test [6] the test system is PC-3 prostate.
Test [7] has as its system SK-MEL-5 melanoma.
Test [8] concerns UACC-62 melanoma.
For test [9], the system named is SK-MEL-28 melanoma.
Test [10] deals with LOX IMVI melanoma.

In the case of `CCOC(=O)c1csc(N)n1`, the growth is 101% (inactive) and 100% (inactive) in test [1]; 103% (inactive) and 96.8% (inactive) in test [2]; 84.5% (inactive) and 86% (inactive) in [3]; 89.9% (inactive) and 96.8% (inactive) in [4]; 111% (inactive) and 86.7% (inactive) in test [5]; 95.4% (inactive) and 94.5% (inactive) in test [6]. For the same compound, the growth in test [7] was 108% (inactive) and 101% (inactive); in test [8], 93.3% (inactive) and 94.2% (inactive); in test [9], 98.9% (inactive) and 106% (inactive).

With `Cc1ccc([N+](=O)[O-])cc1Br`, the growth in test [1] was 101% (inactive); in test [2], 70.7% (inactive); in [3] it was 104% (inactive); in [4], 97.9% (inactive); in test [5], 96.4% (inactive); in test [6], 94.8% (inactive). Further, the growth was 99.8% (inactive) in test [7], 95.8% (inactive) in [8], 105% (inactive) in test [10] and 104% (inactive) in [9].

With `O=C1C=CC(n2cc(F)c(=O)[nH]c2=O)O1` (stereo unspecified), the growth was 57.8% (inactive) in test [1]; 39.4% (inactive) in [2]; 79.8% (inactive) in test [3]; 79% (inactive) in test [4]; 82.2% (inactive) in test [5]; 92.9% (inactive) in test [6]. Also, the growth in test [7] is 60.4% (inactive); in test [8] it was 44.5% (inactive); in test [10], 54.8% (inactive); in [9] it was 75.1% (inactive).

Regarding `O=C(O)C#Cc1ccc(Cl)cc1`, the growth in test [1] is 103% (inactive); in test [2], 98.1% (inactive); in test [3], 85.6% (inactive); in test [4], 99.8% (inactive); in test [5], 93.8% (inactive); in test [6] it was 92% (inactive). Further, the growth in test [7] was 96.1% (inactive); in [8], 95.7% (inactive); in test [9], 107% (inactive).

Turning to `CC1(CO)CCCC1NCCNC1CCCC1(C)CO` (stereo unspecified), the growth in test [1] was 96.8% (inactive) and 99% (inactive); in test [2] it was 91.3% (inactive) and 103% (inactive); in [3] it was 84.7% (inactive) and 97.9% (inactive); in test [4] it was 102% (inactive) and 103% (inactive); in [5], 106% (inactive); in test [6], 90.9% (inactive) and 95% (inactive). Besides, the growth in [7] was 99.7% (inactive) and 101% (inactive); in [8] it was 99% (inactive) and 102% (inactive); in test [9] it was 104% (inactive) and 108% (inactive).

For the compound `NCCSSC/C=C\CSSCCN`, the growth was 102% (inactive) in test [1]; 106% (inactive) in test [2]; 91.6% (inactive) in test [3]; 105% (inactive) in [4]; 92.1% (inactive) in test [5]; 78.3% (inactive) in test [6]. Also, the growth was 97.2% (inactive) in test [7], 105% (inactive) in test [8], 97.5% (inactive) in test [10] and 115% (inactive) in [9].

Regarding `ON=C(C1CCCCC1)C1CCCCC1`, the growth is 106% (inactive) in test [1]; 103% (inactive) in [2]; 87.3% (inactive) in [3]; 100% (inactive) in test [4]; 98.1% (inactive) in test [5]; 98.1% (inactive) in test [6]. Besides, the growth is 108% (inactive) in test [7], 91.8% (inactive) in test [8] and 102% (inactive) in test [9].

Turning to `Cc1onc(-c2c(F)cccc2Cl)c1-c1ncc(-c2ccc(Cl)cc2)o1`, the growth in [1] is 29.5% (inactive) and 16.4% (inactive); in [2] it was 23.3% (inactive) and 21.8% (inactive); in [3], 84% (inactive) and 62% (inactive); in test [4] it was 80.7% (inactive) and 40% (inactive); in test [5], 41.1% (inactive); in [6] it was 31% (inactive) and 34.5% (inactive). The growth in test [7] was 25.4% (inactive) and 6.61% (active); in [8] it was 29.7% (inactive) and 32.2% (inactive); in test [9], 68.8% (inactive) and 50.2% (inactive).

Consider `CC(=O)Nc1ccc(OC(C)=O)cc1`, for which the growth is 13.5% (inactive) and 102% (inactive) in test [1]; -0.769% (active) and 105% (inactive) in test [2]; 37.6% (inactive) and 94.3% (inactive) in test [3]; 35.2% (inactive) and 111% (inactive) in [4]; 11.7% (inactive) and 102% (inactive) in test [5]; 11.5% (inactive) and 92.8% (inactive) in test [6]. Besides, the growth was 92.8% (inactive) in test [7]; 18.5% (inactive) and 108% (inactive) in [8]; 82.6% (inactive) and 110% (inactive) in [9].

For `O=P(O)(O)OC1C(OP(=O)(O)O)C(OP(=O)(O)O)C(OP(=O)(O)O)C(OP(=O)(O)O)C1OP(=O)(O)O.[Cu+2]` (stereo unspecified), the growth in test [1] is 102% (inactive); in [2] it was 96.5% (inactive); in test [3], 136% (inactive); in test [4], 106% (inactive); in [5] it was 32.6% (inactive); in [6], 105% (inactive). The growth in test [7] was -56.1% (active); in test [8], 79.7% (inactive); in [9], 116% (inactive).

With `CCC(C)NC(=O)c1ccccc1C` (stereo unspecified), the growth in [1] is 96.3% (inactive); in test [2] it was 97.4% (inactive); in [3], 76.8% (inactive); in test [4] it was 97.9% (inactive); in test [5] it was 102% (inactive); in [6], 101% (inactive). Further, the growth in [7] was 91% (inactive); in test [8], 100% (inactive); in test [9], 94.3% (inactive).

Take `CC(C)(C(=O)c1cccnc1)c1cccnc1`: the growth in [1] was 104% (inactive) and 105% (inactive); in [2], 104% (inactive) and 119% (inactive); in [3], 107% (inactive) and 103% (inactive); in test [5], 103% (inactive) and 116% (inactive); in [6], 89.5% (inactive) and 92.5% (inactive); in test [7], 98.4% (inactive) and 106% (inactive). The growth is 101% (inactive) and 103% (inactive) in test [8]; 102% (inactive) and 111% (inactive) in test [10]; 112% (inactive) and 121% (inactive) in [9].
